Experimental data as given in PubChem BioAssay (NCATS).
Records with an inconclusive call do not appear. The source made the active and inactive calls. Unless noted, calls follow the shape of the dose curve; as a rule, active = well fitted curve in the direction sought with a large enough effect; inconclusive = small, poorly fitted or top-dose-only effect, or another doubt; inactive = no such curve, though single readings can be large; an effect the other way counts as inactive or inconclusive.

Experiments:
[1] = P-glycoprotein substrates identified in KB-8-5-11 adenocarcinoma cell line, qHTS therapeutic library screen (AID 1346987); also: series mostly up to about 44 µM; nearly all actives have a fitted effect of over 65% in size
How it was run: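 Compounds are pinned in dose-response onto KB-8-5-11 cells (500 cells/well, colchicine-free medium) and left 72 h at 37 degree C. CellTiter-Glo luminescence then yields AC50 values.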

[2] = Natriuretic polypeptide receptor (hNpr1) antagonism - Pilot counterscreen GloSensor control cell line (AID 1347045; calls by dose curve; also: series mostly up to about 38 µM)
How it was run: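 Control counterscreen: luciferase cGMP-biosensor HEK293 cells (no Npr1) received compound for 30 min at room temperature after GloSensor substrate loading. Luminescence was measured before and 20 min after soluble guanylyl cyclase activation by 50 uM nitroprusside.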

[3] = molecular target: Atrial natriuretic peptide receptor 1 (Homo sapiens) (UniProt P16066); test: Natriuretic polypeptide receptor (hNpr1) antagonism - Pilot screen (AID 1347049; calls by dose curve;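 also: agonist-evoked cGMP luminescence read 20 min after hNppA addition; series mostly up to about 58 µM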)
Atrial natriuretic peptide receptor 1 (Homo sapiens), sequence (P16066 whole entry, looked up): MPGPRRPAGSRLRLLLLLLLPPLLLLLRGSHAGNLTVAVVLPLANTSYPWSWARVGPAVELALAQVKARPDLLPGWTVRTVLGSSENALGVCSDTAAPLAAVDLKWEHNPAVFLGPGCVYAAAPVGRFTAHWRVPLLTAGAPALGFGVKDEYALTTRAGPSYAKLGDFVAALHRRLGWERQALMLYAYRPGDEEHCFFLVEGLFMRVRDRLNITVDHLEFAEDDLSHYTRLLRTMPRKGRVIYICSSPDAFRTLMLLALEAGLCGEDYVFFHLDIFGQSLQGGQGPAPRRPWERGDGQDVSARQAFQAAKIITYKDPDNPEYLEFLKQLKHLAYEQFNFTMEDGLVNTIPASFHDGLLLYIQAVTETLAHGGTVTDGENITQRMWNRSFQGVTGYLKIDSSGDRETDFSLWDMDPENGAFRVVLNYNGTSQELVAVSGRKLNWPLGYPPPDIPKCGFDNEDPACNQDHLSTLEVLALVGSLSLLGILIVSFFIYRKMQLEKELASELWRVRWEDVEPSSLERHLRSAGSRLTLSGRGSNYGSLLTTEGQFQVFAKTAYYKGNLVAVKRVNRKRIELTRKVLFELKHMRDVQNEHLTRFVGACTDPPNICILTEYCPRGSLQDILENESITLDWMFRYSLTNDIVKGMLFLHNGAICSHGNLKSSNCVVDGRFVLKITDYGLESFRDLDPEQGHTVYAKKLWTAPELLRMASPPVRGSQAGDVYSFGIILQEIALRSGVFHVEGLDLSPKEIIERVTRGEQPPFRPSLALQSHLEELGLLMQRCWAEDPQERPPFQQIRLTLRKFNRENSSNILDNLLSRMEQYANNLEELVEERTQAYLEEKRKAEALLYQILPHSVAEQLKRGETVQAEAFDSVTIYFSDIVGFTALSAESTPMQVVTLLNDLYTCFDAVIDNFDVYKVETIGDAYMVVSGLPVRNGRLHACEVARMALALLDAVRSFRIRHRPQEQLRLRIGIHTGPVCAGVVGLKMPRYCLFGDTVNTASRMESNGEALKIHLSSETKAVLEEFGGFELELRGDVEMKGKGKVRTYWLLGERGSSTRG
How it was run: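 cGMP-sensor HEK293/hNpr1 cells, 1500/well, plated overnight at 37C. 2% GloSensor reagent, 2 h RT. Compound (23 nL pin transfer) 30 min RT, baseline luminescence pre-read. 0.1 nM hNppA, 20 min RT, post-read.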

[4] = molecular target: Atrial natriuretic peptide receptor 2 (Homo sapiens) (UniProt P20594); test: Natriuretic polypeptide receptor (hNpr2) antagonism - Pilot subtype selectivity assay (AID 1347050; calls by dose curve)
Atrial natriuretic peptide receptor 2 (Homo sapiens), sequence (P20594 whole entry, looked up): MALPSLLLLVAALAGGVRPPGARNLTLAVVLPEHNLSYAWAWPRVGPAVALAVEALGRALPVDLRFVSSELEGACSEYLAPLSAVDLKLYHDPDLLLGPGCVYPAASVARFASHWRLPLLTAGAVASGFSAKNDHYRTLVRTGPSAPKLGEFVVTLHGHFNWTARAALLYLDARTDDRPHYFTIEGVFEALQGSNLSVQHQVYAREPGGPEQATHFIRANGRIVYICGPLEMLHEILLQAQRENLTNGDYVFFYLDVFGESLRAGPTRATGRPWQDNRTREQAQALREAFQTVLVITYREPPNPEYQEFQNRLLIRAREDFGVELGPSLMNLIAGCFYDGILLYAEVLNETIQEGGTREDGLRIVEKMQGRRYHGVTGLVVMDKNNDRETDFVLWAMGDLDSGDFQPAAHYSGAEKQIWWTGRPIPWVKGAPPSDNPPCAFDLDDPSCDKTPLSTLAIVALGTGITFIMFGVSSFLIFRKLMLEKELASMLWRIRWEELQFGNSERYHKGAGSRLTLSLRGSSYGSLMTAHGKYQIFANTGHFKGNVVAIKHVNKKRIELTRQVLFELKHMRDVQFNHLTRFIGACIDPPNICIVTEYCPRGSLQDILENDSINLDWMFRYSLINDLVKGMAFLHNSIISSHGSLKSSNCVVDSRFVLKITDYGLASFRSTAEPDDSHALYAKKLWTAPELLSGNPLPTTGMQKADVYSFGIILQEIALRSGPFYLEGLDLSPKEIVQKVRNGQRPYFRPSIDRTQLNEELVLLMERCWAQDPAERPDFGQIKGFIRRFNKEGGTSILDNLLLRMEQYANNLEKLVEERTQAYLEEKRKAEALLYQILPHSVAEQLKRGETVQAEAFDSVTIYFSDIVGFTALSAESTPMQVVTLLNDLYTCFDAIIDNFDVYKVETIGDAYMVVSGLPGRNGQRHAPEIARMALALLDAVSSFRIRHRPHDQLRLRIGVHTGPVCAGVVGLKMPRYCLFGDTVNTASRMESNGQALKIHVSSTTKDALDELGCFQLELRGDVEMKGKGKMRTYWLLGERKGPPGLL
How it was run: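 Luminescence from a genetically encoded cGMP luciferase biosensor in hNpr2-expressing HEK293 cells is read before and 20 min after adding 1 nM hNppC. Test compounds, in interplate 1:5 titrations, are added 30-50 min ahead of the agonist.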

[5] = NS1 protein of Zika virus - qHTS assay to identify small molecule inhibitors in human HEK 293 cells (AID 1347053); also: series mostly up to about 46 µM; nearly all actives have a fitted effect of over 55% in size
How it was run: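 Read-out is a two-antibody TR-FRET for ZIKV NS1, normalized between uninfected cells and infected cells. Compound added 1 h before MR766 infection at MOI 0.5; human HEK 293 cells incubated 24 h, 37 C.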

[6] = molecular target: T1, Tyrosine-protein phosphatase non-receptor type substrate 1 (Homo sapiens) + Leukocyte surface antigen CD47 (Homo sapiens) (UniProt P78324+Q08722); test: CD47-SIRPalpha protein protein interaction - LANCE assay qHTS validation (AID 1347057; active = well fitted curve in the direction sought with a large enough effect in the signal ratio, with a control signal flat, not every such curve was filed as active; the % refers to the signal ratio; also: series mostly up to about 38 µM)
T1 sequence (P78324 whole entry, looked up, the tested form may be a part): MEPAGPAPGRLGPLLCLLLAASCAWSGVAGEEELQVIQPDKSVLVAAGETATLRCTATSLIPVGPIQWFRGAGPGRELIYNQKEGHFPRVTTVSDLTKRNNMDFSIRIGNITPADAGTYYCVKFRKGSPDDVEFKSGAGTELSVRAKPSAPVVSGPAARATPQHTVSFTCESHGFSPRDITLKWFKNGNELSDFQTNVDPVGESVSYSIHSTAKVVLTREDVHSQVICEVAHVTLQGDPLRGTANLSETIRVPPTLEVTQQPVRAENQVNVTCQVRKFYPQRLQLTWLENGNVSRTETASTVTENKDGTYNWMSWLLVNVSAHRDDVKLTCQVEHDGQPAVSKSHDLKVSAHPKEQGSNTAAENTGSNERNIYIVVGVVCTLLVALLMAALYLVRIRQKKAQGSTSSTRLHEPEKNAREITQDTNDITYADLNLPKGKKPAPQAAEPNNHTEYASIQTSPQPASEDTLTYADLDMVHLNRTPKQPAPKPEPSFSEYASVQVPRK
T1 sequence (Q08722 whole entry, looked up, the tested form may be a part): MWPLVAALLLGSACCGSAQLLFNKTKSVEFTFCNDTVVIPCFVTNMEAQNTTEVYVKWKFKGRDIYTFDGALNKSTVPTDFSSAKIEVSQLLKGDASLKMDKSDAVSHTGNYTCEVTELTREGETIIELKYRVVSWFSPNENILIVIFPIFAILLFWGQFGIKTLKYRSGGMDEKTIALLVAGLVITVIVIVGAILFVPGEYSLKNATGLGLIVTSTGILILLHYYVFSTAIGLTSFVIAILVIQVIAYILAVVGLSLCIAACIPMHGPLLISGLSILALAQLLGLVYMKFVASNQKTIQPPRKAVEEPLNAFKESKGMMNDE
How it was run: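 Inhibition of soluble CD47/SIRPalpha ectodomain association by titrated compounds, measured as 665/615 nm time-resolved FRET ratio after sequential 30 min room-temperature incubations.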

[7] = molecular target: T1, Tyrosine-protein phosphatase non-receptor type substrate 1 (Homo sapiens) + Leukocyte surface antigen CD47 (Homo sapiens); test: CD47-SIRPalpha protein protein interaction - Alpha assay qHTS validation (AID 1347059);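 also: bead proximity luminescence from CD47 binding SIRPalpha after compound preincubation with SIRPalpha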
How it was run: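 SIRPalpha-biotin 25 nM + cpd, 30 min RT, dark; add CD47-His 12.5 nM, 30 min; add Ni-NTA/SAV beads 10 ug/mL, 30 min; AlphaScreen. Buffer PBS pH 7.4 + 0.05% IGEPAL CA-630. Non-biotinylated SIRPalpha as control inhibitor.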

[8] = molecular target: Parathyroid hormone/parathyroid hormone-related peptide receptor (Homo sapiens) (UniProt Q03431); test: qHTS for PTHR1 Agonists: Optimization Screen against the NCGC LOPAC library (AID 1347079);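 also: GloSensor cAMP luminescence in HEK-293 GP2 cells expressing human PTHR1 with IBMX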
Parathyroid hormone/parathyroid hormone-related peptide receptor (Homo sapiens), sequence (Q03431 whole entry, looked up): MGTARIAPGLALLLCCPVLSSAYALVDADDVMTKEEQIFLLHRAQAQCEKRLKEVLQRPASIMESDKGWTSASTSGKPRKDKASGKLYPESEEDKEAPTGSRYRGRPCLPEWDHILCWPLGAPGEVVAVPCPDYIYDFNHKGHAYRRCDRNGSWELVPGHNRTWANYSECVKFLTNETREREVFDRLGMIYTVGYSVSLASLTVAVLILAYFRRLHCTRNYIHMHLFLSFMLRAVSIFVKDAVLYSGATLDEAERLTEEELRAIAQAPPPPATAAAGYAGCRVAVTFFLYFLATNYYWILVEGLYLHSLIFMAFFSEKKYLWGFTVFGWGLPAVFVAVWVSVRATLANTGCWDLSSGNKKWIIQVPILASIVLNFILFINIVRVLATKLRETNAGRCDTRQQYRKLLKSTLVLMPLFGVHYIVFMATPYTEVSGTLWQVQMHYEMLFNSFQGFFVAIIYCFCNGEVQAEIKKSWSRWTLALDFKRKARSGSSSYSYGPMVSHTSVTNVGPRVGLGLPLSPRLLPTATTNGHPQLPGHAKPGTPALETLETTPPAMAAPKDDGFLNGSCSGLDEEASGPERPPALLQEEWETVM
How it was run: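 HEK-293 GP2 cells, PTHR1 + GloSensor cAMP; 3000 cells/well, o/n. Luciferin + IBMX 0.5mM each (stock), 1 hr 37C. Cpd titration, 1 hr 37C. Lum after 15 min RT. Ctrl M-PTH(1-15) top 10uM.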

[9] = qHTS for Inhibitors of the Functional Ribonucleoprotein Complex (vRNP) of Lassa (LASV) Arenavirus: LASV Primary Screen - GLuc reporter signal (AID 1347082; calls by dose curve; tested in HEK293 reporter line; also: series mostly up to about 57 µM; nearly all actives have a fitted effect of over 60% in size)
[10] = qHTS for Inhibitors of the Functional Ribonucleoprotein Complex (vRNP) of Lassa (LASV) Arenavirus: Viability assay - alamar blue signal for LASV Primary Screen (AID 1347083; calls by dose curve; tested in HEK293 reporter line; also: series mostly up to about 57 µM; nearly all actives have a fitted effect of over 80% in size)
[11] = qHTS for Inhibitors of the Functional Ribonucleoprotein Complex (vRNP) of Lymphocytic Choriomeningitis Arenaviruses (LCMV): Viability assay - alamar blue signal for LCMV Primary Screen (AID 1347085; calls by dose curve; tested in HEK293 reporter line; also: series mostly up to about 57 µM; nearly all actives have a fitted effect of over 80% in size)
[12] = molecular target: Nucleoprotein (Lymphocytic choriomeningitis virus (strain Armstrong)) (UniProt P09992); test: qHTS for Inhibitors of the Functional Ribonucleoprotein Complex (vRNP) of Lymphocytic Choriomeningitis Arenaviruses (LCMV): LCMV Primary Screen - GLuc reporter signal (AID 1347086; calls by dose curve; also: series mostly up to about 57 µM; nearly all actives have a fitted effect of over 70% in size)
Nucleoprotein (Lymphocytic choriomeningitis virus (strain Armstrong)), sequence (P09992 whole entry, looked up): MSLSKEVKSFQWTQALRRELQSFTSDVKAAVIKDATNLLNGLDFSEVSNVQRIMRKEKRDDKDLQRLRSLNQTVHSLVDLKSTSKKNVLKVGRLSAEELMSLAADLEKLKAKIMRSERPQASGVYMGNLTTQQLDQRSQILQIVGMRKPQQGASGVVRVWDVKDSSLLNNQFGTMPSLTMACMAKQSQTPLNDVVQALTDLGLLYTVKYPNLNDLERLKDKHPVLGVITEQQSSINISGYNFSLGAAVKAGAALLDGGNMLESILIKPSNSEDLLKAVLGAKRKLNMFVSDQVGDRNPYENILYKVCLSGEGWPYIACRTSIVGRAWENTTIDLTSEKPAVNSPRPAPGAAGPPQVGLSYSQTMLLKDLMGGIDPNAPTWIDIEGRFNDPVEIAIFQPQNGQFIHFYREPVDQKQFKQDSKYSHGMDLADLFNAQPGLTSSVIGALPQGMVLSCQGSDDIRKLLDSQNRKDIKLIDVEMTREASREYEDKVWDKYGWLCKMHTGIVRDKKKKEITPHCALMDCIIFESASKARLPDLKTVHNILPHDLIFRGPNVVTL

[13] = qHTS of pediatric cancer cell lines to identify multiple opportunities for drug repurposing: Primary screen for TC32 cells (AID 1347089); also: nearly all actives have a fitted effect of over 60% in size
How it was run: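 Luminescent ATP read-out (CellTiter-Glo) of metabolically active TC32 cells after 48 h exposure. Concentration-response curves came from 11-point (MIPE, 0.78 nM–46 µM) or 8-point (NPC, 0.59 nM–46 µM) primary titrations; follow-up used 11 points.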

[14] = qHTS of pediatric cancer cell lines to identify multiple opportunities for drug repurposing: Primary screen for DAOY cells (AID 1347090); also: series mostly up to about 46 µM; nearly all actives have a fitted effect of over 55% in size
How it was run: (§1)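 Viability measured as metabolically active cells via CellTiter-Glo luminescence following 48 hours of compound exposure, 11-point dilutions in confirmatory testing. 500-1,000 cells/well plated 5 hours before dosing; controls were DMSO and 2.3 µM bortezomib.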

[15] = qHTS of pediatric cancer cell lines to identify multiple opportunities for drug repurposing: Primary screen for SJ-GBM2 cells (AID 1347091)
How it was run: as §1

[16] = qHTS of pediatric cancer cell lines to identify multiple opportunities for drug repurposing: Primary screen for A673 cells (AID 1347092); also: nearly all actives have a fitted effect of over 45% in size
How it was run: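 Cell viability of A673 measured by CellTiter-Glo ATP luminescence after 48 hours compound exposure. Dilution series spanned 0.78 nM to 46 µM (MIPE, 11-point) or 0.59 nM to 46 µM (NPC, 8-point); bortezomib 2.3 uM positive control.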

[17] = qHTS of pediatric cancer cell lines to identify multiple opportunities for drug repurposing: Primary screen for SK-N-MC cells (AID 1347093); also: series mostly up to about 46 µM
How it was run: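 Metabolically active cells were quantified by ATP-dependent luminescence (CellTiter-Glo, 15 min at room temperature) following 48 h treatment. Cells had been plated at 500-1,000 per well and settled for 5 h beforehand.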

[18] = qHTS of pediatric cancer cell lines to identify multiple opportunities for drug repurposing: Primary screen for BT-37 cells (AID 1347094); also: series mostly up to about 57 µM
How it was run: (§2)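 CRCs from 8- or 11-point titrations (lowest final 0.59 nM NPC, 0.78 nM MIPE). Cell viability: CellTiter-Glo after 48 h incubation, 15 min room-temperature development, luminescence imaging.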

[19] = qHTS of pediatric cancer cell lines to identify multiple opportunities for drug repurposing: Primary screen for NB-EBc1 cells (AID 1347095)
How it was run: as §2

[20] = qHTS of pediatric cancer cell lines to identify multiple opportunities for drug repurposing: Primary screen for U-2 OS cells (AID 1347096); also: nearly all actives have a fitted effect of over 50% in size
How it was run: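 Viability after 48 h compound treatment at 37C, 500-1,000 cells/well, read as ATP luminescence with CellTiter-Glo. Primary screens used 11-point (MIPE, 0.78 nM-46 µM) or 8-point (NPC, 0.59 nM-46 µM) final concentrations; follow-up screens used 11-point dilutions.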

Measured: Potency

CC(C)N(CCC(C(N)=O)(c1ccccc1)c1ccccn1)C(C)C (centres undefined)
not listed: [20]
inactive: all other assays above

Clc1ccc2c(c1)C(c1ccccc1)=NCc1nncn1-2
inactive: [1]

O=[N+]([O-])O[C@H]1CO[C@H]2[C@@H]1OC[C@H]2O[N+](=O)[O-]
not listed: [2] | [3] | [4] | [6] | [7] | [8] | [20]
inactive: all other assays above

C=C(C)[C@H]1CN[C@H](C(=O)O)[C@H]1CC(=O)O
not listed: [2] | [15] | [19]
inactive: all other assays above

CN=C1CN(O)C(c2ccccc2)=c2cc(Cl)ccc2=N1
inactive: [1]

O=C1Nc2ccc(Cl)cc2C(c2ccccc2Cl)=NC1O (centres undefined)
inactive: [1]

CN1C(=O)COc2c(C(=O)NC3CN4CCC3CC4)cc(Cl)cc21 (centres undefined)
not listed: [2] | [3] | [4] | [6] | [7] | [8] | [20]
inactive: all other assays above

COP(=S)(OC)Oc1ccc(S(=O)(=O)N(C)C)cc1
not listed: [2] | [3] | [4] | [6] | [7] | [8] | [20]
inactive: all other assays above

CN1C(=O)CCS(=O)(=O)C1c1ccc(Cl)cc1 (centres undefined)
not listed: [15]
inactive: all other assays above

Cc1ncsc1CCCl
not listed: [19]
inactive: all other assays above

C#C[C@]1(O)CC[C@H]2[C@@H]3CCC4=CC(=O)CC[C@]4(C)[C@H]3CC[C@@]21C
not listed: [2] | [3] | [4] | [6] | [7] | [8] | [20]
inactive: all other assays above
